A selection: hits, their analogues and other compounds. The true share with any hit is near 10%.
NIH3T3 tox: kills NIH 3T3 cells. NIH 3T3 viability, CellTiter-Glo ATP luminescence, 48-72 h. Potency, µM (series often up to 96.7 µM), without a hit: top-dose activity change, negative = cytotoxicity, hits mostly inhibitors. hit rate 4.3% among 94,000; further: nearly all actives have a fitted effect of over 55% in size
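Mouse fibroblast NIH 3T3 cells, 400 per well, received compound via pintool and were incubated for 48 or 72 hr prior to CellTiter-Glo ATP luminescence measurement.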
HEK cytotox: kills HEK 293 cells | HEK 293 viability, ATP luminescence (CellTiter-Glo), 48-72 h | Potency, µM (top dose mostly 115 µM), without a hit: at the top dose activity change, negative = cytotoxicity, hits mostly inhibitors | hit rate 6.6% among 94,000 | AID 1345083; further: nearly all actives have a fitted effect of over 60% in size
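Pintool-delivered compounds were incubated with HEK 293 cells (250 cells/well) at 37 degree Celsius for 48 or 72 hr. ATP-dependent luminescence (CellTiter-Glo) then reported remaining viable cells.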
Luciferase inh: inhibitors of firefly (Photinus pyralis) luciferase. purified P. pyralis luciferase, luminescence, biochemical. AID 1347043. P08659. hit rate 2.5% among 76,000. Potency, µM (doses to about 115 µM), usual class: inhibitors; further: nearly all actives have a fitted effect of over 65% in size
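Inhibitors were tested against purified firefly luciferase in a biochemical, low-substrate format (both substrates at 10uM) and luminescence measured with a CCD imager.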
NPR1 antag: antagonists of human natriuretic peptide receptor Npr1; P16066; HEK293 hNpr1 GloSensor cGMP, ANP-stimulated luminescence; Potency, µM (titrated, usually from 46.3 µM), inactives show at the highest dose activity change, negative = inhibition, usual class: inhibitors; hit rate 1.6% among 76,000; calls by dose curve; further: nearly all actives have a fitted effect of over 60% in size
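HEK293 cells stably expressing human Npr1 and cGMP GloSensor pGS-40F, loaded 2 h with 2% GloSensor reagent, given compound 30 min at room temperature. Luminescence read before and 20 min after 0.1 nM hNppA.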
GPT2 inh: inhibitors of human GPT2 alanine aminotransferase. Potency, µM (highest dose often 57.7 µM), without a hit: at the top dose activity change, negative = inhibition, usual class: inhibitors. Q8TD30. Recombinant GPT2, coupled pyruvate oxidase/HRP Amplex Red fluorescence. hit rate 0.25% among 100,000. AID 1671188; further: nearly all actives have a fitted effect of over 60% in size
Target sequence (Q8TD30 whole entry, looked up): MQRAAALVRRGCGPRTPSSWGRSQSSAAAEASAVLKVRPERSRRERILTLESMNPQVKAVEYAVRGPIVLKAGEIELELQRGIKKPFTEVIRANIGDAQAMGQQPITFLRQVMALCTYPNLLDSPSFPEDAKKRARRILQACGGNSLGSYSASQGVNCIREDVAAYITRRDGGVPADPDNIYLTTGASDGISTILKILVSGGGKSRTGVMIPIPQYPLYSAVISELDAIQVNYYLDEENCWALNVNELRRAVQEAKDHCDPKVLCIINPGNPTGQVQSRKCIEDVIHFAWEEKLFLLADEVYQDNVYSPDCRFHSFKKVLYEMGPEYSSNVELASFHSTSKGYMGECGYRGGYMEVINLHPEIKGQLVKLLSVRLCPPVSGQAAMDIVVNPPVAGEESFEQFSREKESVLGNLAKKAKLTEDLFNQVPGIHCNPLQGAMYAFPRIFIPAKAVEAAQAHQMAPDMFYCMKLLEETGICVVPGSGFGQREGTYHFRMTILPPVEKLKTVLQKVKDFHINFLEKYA
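Inhibition is scored from Amplex Red fluorescence generated when pyruvate oxidase and HRP act on pyruvate released by GPT2. Reactions contain 10ng/uL enzyme, 250uM a-KG and 2mM L-alanine and run 30 min at room temperature.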
Numbers without * were called inactive; i = inactive; ? = inconclusive; . = no result shown; [ ] = remark or other dose. Unless noted, the call rests on the fitted dose curve; in most records, active means well fitted curve in the direction sought with a large enough effect; inconclusive means small, poorly fitted or top-dose-only effect, or another doubt; inactive means no such curve, though single readings can be large; an effect the other way counts as inactive or inconclusive. On the % scale 0 is the no-effect control and ±100 the full control effect; potency means the concentration at half of the fitted maximal effect.

SMILES	NIH3T3 tox	HEK cytotox	Luciferase inh	NPR1 antag	GPT2 inh
O=C(NCc1ccc(F)cc1)[C@H]1CN2CCC1C[C@@H]2Cn1cc(COc2ccccc2)nn1 (stereo not given in full)	-16.6%	?	i	0.9%	-2.2%
COc1ccc(-c2cc([C@H]3CN4CC[C@H]3C[C@@H]4CNC(=O)c3ccc(N(C)C)cc3)n(C)n2)cc1	?	22.4µM*	i	1.1%	i
Cn1nc(C2CCCCC2)cc1[C@H]1CN2CC[C@H]1C[C@@H]2CNS(=O)(=O)c1ccccc1	?	?	i	1.4%	-8.5%
CC1CCN(C[C@H]2CN3CC[C@H]2C[C@@H]3CNC(=O)c2ccc(C(F)(F)F)cc2)CC1	?	?	i	1.4%[70.6 µM]	-8.5%[88.5 µM]
Cc1cccc(NC(=O)N2[C@H]3CC[C@@H]2c2cnc(-c4ccccc4)nc2C3)c1	?	39.8µM*	i	-29.4%	3.3%
COc1ccccc1N1CCN(C[C@H]2CN3CC[C@H]2C[C@@H]3CNC(=O)Nc2cccc(SC)c2)CC1	?	?	i	-0.5%	i
CN1CCNc2cc(NCc3ccccc3)ncc2C1	89.1µM*	?	25.1µM*	-1.8%[70.6 µM]	?
CN(C)c1ccc(C(=O)NC[C@H]2C[C@@H]3CCN2C[C@@H]3c2cc(C3CCCCC3)nn2C)cc1	?	?	i	1.9%	i
Cc1ccccc1-c1cnc2[nH]cc(CC(=O)N3CCN(C)CC3)c2c1	?	?	i	1.7%[70.6 µM]	0.9%[88.5 µM]
COCCN1CCC(N2CCN(C(=O)Cc3cccc(C)c3)CC2)C1=O (stereo not given)	1.9%	-1.0%	i	10.4%	-3.1%
O=C(NC1CC1)[C@H]1CN2CCC1C[C@@H]2Cn1cc(CSc2ccccc2)nn1 (stereo not given in full)	-13.1%[174 µM]	-13.1%[172 µM]	i	-0.7%[70.6 µM]	3.7%[88.5 µM]
O=C(NC[C@H]1C[C@@H]2CCN1C[C@@H]2CN1CCC(Cc2ccccc2)CC1)c1ccc(C(F)(F)F)cc1	?	79.4µM*	i	1.0%	-16.1%
COc1ccc(CNC[C@H]2C[C@@H]3CCN2C[C@@H]3c2cc(-c3ccc(F)cc3)nn2C)cc1	89.1µM*	44.7µM*	i	0.9%[70.6 µM]	-10.1%[88.5 µM]
COc1ccc(C(=O)N2[C@H]3CC[C@@H]2c2cnc(C)nc2C3)cc1OC	i	-7.8%	i	3.5%	i
COc1ncc(-c2cnc3[nH]cc(CC(=O)N4CCN(C)CC4)c3c2)cn1	?	i	i	-11.6%[70.6 µM]	i
Cn1nc(C2CCCCC2)cc1[C@H]1CN2CC[C@H]1C[C@@H]2CNC(=O)c1cccs1	?	100µM*	i	-2.4%[70.6 µM]	-9.8%[88.5 µM]
CC(C)NC(=O)NC[C@H]1C[C@@H]2CCN1C[C@@H]2CN1CCC(Cc2ccccc2)CC1	?	50.1µM*	i	0.9%[70.6 µM]	-3.2%[88.5 µM]
CN1CCN(C(=O)Cc2c[nH]c3ncc(-c4cccc(Cl)c4)cc23)CC1	50.1µM*	89.1µM*	i	-23.4%[70.6 µM]	?
Cc1nc(-c2ccc(N(C)C)cc2)cc([C@H]2CN3CC[C@H]2C[C@@H]3CNC(=O)C(C)(C)C)n1	89.1µM*	56.2µM*	i	1.3%[70.6 µM]	i
CN(C)c1ccc(C(=O)NC[C@H]2C[C@@H]3CCN2C[C@@H]3CN(C)c2ccccc2)cc1	?	?	i	-6.0%[70.6 µM]	i
COc1cncc(CN2CCC3(CC2)C(=O)Nc2cc(Oc4ccccc4)c(OC)cc23)c1	?	35.5µM*	i	-26.5%	-1.1%
Cc1ccc(C)c(S(=O)(=O)N2[C@H]3CC[C@@H]2c2cnc(-c4ccccc4)nc2C3)c1	-17.3%	-40.7%	i	?	i
CC(C)NC(=O)NC[C@H]1C[C@@H]2CCN1C[C@@H]2CN1CCN(c2ccccc2)CC1	-23.1%[174 µM]	-16.8%[172 µM]	i	0.4%[70.6 µM]	i
Cc1noc(C)c1-c1cnc2[nH]cc(CC(=O)N3CCN(C)CC3)c2c1	?	?	i	-2.8%[70.6 µM]	i
O=C(Nc1ccc2n(c1=O)C[C@H]1C[C@@H]2CN(C(=O)NC2CCCCC2)C1)c1ccco1	89.1µM*	-13.2%[172 µM]	i	1.9%[70.6 µM]	1.7%[88.5 µM]
SMILES	NIH3T3 tox	HEK cytotox	Luciferase inh	NPR1 antag	GPT2 inh
CCOC(=O)[C@H]1CN(C(=O)C2CCCC2)[C@]2(C)C(=O)Nc3ccccc3[C@H]12	-16.9%[46.1 µM]	?	.	.	0.1%[27.3 µM]
COc1ccc2[nH]c(-c3ccccc3)c(CCN(C)C)c2c1	.	.	.	.	2.2%
Cc1ccccc1C(=O)N1CCC2(CC1)c1nccn1-c1ccccc1CN2CC(C)C	?	44.7µM*	i	-25.7%	i
COc1ccc(-c2cc([C@H]3CN4CC[C@H]3C[C@@H]4CNC(C)=O)n(C)n2)cc1	?	-3.4%[172 µM]	i	5.5%[70.6 µM]	0.8%[88.5 µM]
CSc1cccc(NC(=O)NC[C@H]2C[C@@H]3CCN2C[C@@H]3CN2CCC(Cc3ccccc3)CC2)c1	25.1µM*	?	i	2.7%	1.4%
CN1CCN(C(=O)Cc2c[nH]c3ncc(-c4cccc(F)c4)cc23)CC1	?	-17.9%[172 µM]	i	2.6%[70.6 µM]	0.4%[88.5 µM]
CCOC(=O)[C@H]1CN(C(=O)Nc2cccc(C#N)c2)[C@]2(C)C(=O)N(C)c3ccccc3[C@H]12	?	?	.	.	-8.2%[27.3 µM]
CN(C)CCc1c[nH]c2ccc(CN3CCN(C)S3(=O)=O)cc12	.	.	.	.	i
Cc1nc(-c2ccc(N(C)C)cc2)cc([C@H]2CN3CC[C@H]2C[C@@H]3CNCc2cccc(C#N)c2)n1	28.2µM*	25.1µM*	?	-20.8%	i
CNc1nc(N2C[C@H]3CN(CCOC)C[C@@]3(C(=O)O)C2)ncc1F	-7.4%	3.7%	i	13.1%	-10.2%
Cc1nc(-c2ccc(C(F)(F)F)cc2)cc([C@H]2CN3CC[C@H]2C[C@@H]3CNC(=O)C2CC2)n1	?	?	i	3.4%	0.6%
CN(C)CCc1c[nH]c2cccc(O)c12	.	.	.	.	10µM*
CN1CCN(C(=O)Cc2c[nH]c3ncc(-c4ccc(Cl)cc4)cc23)CC1	28.2µM*	100µM*	22.4µM*	-14.6%[70.6 µM]	i
OCc1nnc2n1-c1ccc(Cl)cc1C(c1ccccc1Cl)=NC2	.	.	.	.	i
O=C1NC2(CCCN(Cc3ccncc3)C2)COc2ccccc21 (stereo not given)	31.6µM*	70.8µM*	i	-18.5%[70.6 µM]	-10.6%[88.5 µM]
Cc1ccccc1S(=O)(=O)N1[C@H]2CC[C@@H]1c1cnc(-c3ccccc3)nc1C2	?	25.1µM*	i	?	i
COc1cc2c(cc1CCc1ccccc1)N(C(=O)C1CCC(C)CC1)CC21CCN(C(C)=O)CC1 (stereo not given)	31.6µM*	39.8µM*	i	?	-17.6%
Cc1ccc(C(=O)NC[C@H]2C[C@@H]3CCN2C[C@@H]3c2cc(-c3ccccc3)nn2C)cc1	?	?	i	5.1%[70.6 µM]	i

Source: PubChem (National Center for Advancing Translational Sciences (NCATS))
